Measured values reported in PubChem BioAssay (EPA / NIEHS).
Where “and” joins values, the source holds several entries; their conditions need not be identical. Equal entries are not always repeated. Where a structure was tested more than once in an assay, its records may differ in their call. Calls of active or inactive are those of the source. The calls were made as follows: active = hit-call score of the fitted dose curve at least 0.9, where 1 is the maximum; inactive = score below 0.9.

Experiments:
[1] = BSK_3C_SRB: Viability Assessment in the BioMAP Diversity Plus: 3C Assay (AID 2283023); conditions: primary human endothelial cells (HUVEC);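 also: fitted both ways against DMSO so a hit may be signal rise or drop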
Outline: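 Human umbilical vein endothelial cells in the 3C system, treated 24 h. Total protein measured by 0.1% sulforhodamine B staining after 10% TCA fixation, read at 560 nm; bidirectional fit versus DMSO.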

[2] = read-out: Matrix Metallopeptidase 1 (MMP1), MMP1 (gene 4312); assay: BSK_BE3C_MMP1: BioMAP Diversity Plus: BE3C Assay for Matrix Metallopeptidase 1 (MMP1) Biomarker Activity (AID 2283024); conditions: primary human bronchial epithelial cells; actives raise or lower the signal
Outline: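 ELISA measurement of MMP-1 after 24 h compound exposure of primary human bronchial epithelial cells. Changes in either direction fitted relative to DMSO; parallel SRB staining checked overt cytotoxicity.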

[3] = BSK_3C_Vis: BioMAP Diversity Plus: 3C Assay for Morphology Visualization (AID 2283025); conditions: primary human endothelial cells (HUVEC);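 also: fitted both ways so gain or loss versus DMSO counts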;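 as to AC50: light microscopy image of cell morphology used as background control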
Outline: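 Light-microscopy visualization of HUVEC cultures at 24 h post-treatment, with DMSO as baseline for bidirectional fitting.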

[4] = read-out: Pselectin, SELP (gene 6403); assay: BSK_4H_Pselectin: BioMAP Diversity Plus: 4H Assay for Pselectin Biomarker Activity (AID 2283026); conditions: primary human endothelial cells (HUVEC); actives raise or lower the signal
Outline: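 ELISA of surface P-selectin on HUVEC, 24 h after dosing, with parallel SRB staining (0.1% after 10% TCA fixation, 560 nm) for overt cytotoxicity. Activity fitted in both directions relative to DMSO.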

[5] = BSK_4H_SRB: Viability Assessment in the BioMAP Diversity Plus: 4H Assay (AID 2283027); conditions: primary human endothelial cells (HUVEC);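 also: cells exposed to compound for 24 h before staining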;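 as to AC50: curves fitted both ways versus DMSO so AC50 may be loss or gain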
Outline: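 Cytotoxicity readout: sulforhodamine B (0.1%) staining of total protein after 10% TCA fixation, measured at 560 nm in human umbilical vein endothelium at 24 h. DMSO set the baseline; fitting was bidirectional.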

[6] = BSK_BE3C_SRB: Viability Assessment in the BioMAP Diversity Plus: BE3C Assay (AID 2283028); conditions: primary human bronchial epithelial cells;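 as to AC50: fitted both ways so AC50 may mark signal gain or loss versus DMSO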
Outline: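 Human bronchial epithelial primary cells in confluent culture, 24 h after chemical dosing; total protein by 0.1% SRB staining after 10% TCA fixation, read at 560 nm. Bidirectional fitting versus DMSO baseline.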

[7] = read-out: Thrombomodulin, THBD (gene 7056); assay: BSK_3C_Thrombomodulin: BioMAP Diversity Plus: 3C Assay for Thrombomodulin Biomarker Activity (AID 2283029); conditions: primary human endothelial cells (HUVEC); actives raise or lower the signal
Outline: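 ELISA measurement of thrombomodulin on HUVEC surface 24 h after chemical dosing; activity fitted in both directions relative to DMSO vehicle.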

[8] = read-out: Urokinase-type plasminogen activator receptor (uPAR), PLAUR (gene 5329); assay: BSK_4H_uPAR: BioMAP Diversity Plus: 4H Assay for Urokinase-type plasminogen activator receptor (uPAR) Biomarker Activity (AID 2283030); conditions: primary human endothelial cells (HUVEC); actives raise or lower the signal
Outline: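 Human umbilical vein endothelial cells in the 4H system, 24 h after chemical dosing. Cell-surface uPAR measured by ELISA, fitted in both directions versus DMSO; cytotoxicity checked by SRB total protein in parallel cultures.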

[9] = read-out: Vascular endothelial growth factor receptor 2 (Homo sapiens) (UniProt P35968); assay: BSK_4H_VEGFRII: BioMAP Diversity Plus: 4H Assay for Vascular endothelial growth factor receptor 2 (VEGFR2) Biomarker Activity (AID 2283031); conditions: primary human endothelial cells (HUVEC); actives raise or lower the signal;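 as to AC50: cell-surface VEGFR2 protein level quantified by ELISA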
Outline: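 Primary human umbilical vein endothelial cells (4H system), 24 h exposure; cell-surface VEGFR2 measured by ELISA. Bidirectional fitting versus DMSO; cytotoxicity checked in parallel by SRB total-protein staining.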

[10] = read-out: Human Leukocyte Antigen - DR isotype (HLADR), HLA-DRA (gene 3122); assay: BSK_BE3C_HLADR: BioMAP Diversity Plus: BE3C Assay for Human Leukocyte Antigen - DR isotype (HLADR) Biomarker Activity (AID 2283032); conditions: primary human bronchial epithelial cells; actives raise or lower the signal
Outline: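 Cell-surface HLA-DR ELISA readout at 24 h after dosing in the BE3C primary human lung bronchial epithelial system; gain or loss of signal against DMSO, with parallel sulforhodamine B staining of total protein for overt cytotoxicity.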

Measured: AC50

COC(=O)CSc1cc(N=c2sc(=O)n3n2CCCC3)c(F)cc1Cl
active: [7] 1.21 µM
inactive: all other assays above

N[C@@H](Cc1cc(I)c(Oc2ccc(O)c(I)c2)c(I)c1)C(=O)O
active: [2] 3.8 µM
inactive: all other assays above

c1ccc(Nc2ccccc2)cc1
inactive: all assays above

CCOC(=O)NCCOc1ccc(Oc2ccccc2)cc1
active: [1] 20 µM | [10] 15.7 µM
not listed: [3]
inactive: all other assays above

S=C([S-])NCCNC(=S)[S-].[Mn+2]
active: [3] 39 µM | [4] 27.8 µM | [10] 30.5 µM
inactive: all other assays above

CCCOC(=O)c1ccc(C(=O)OCCC)nc1
inactive: all assays above

CCNc1nc(N)nc(Cl)n1
inactive: all assays above

S=C(S)NCCNC(=S)S.[Mn+2].[S-]C([S-])=NCCN=C([S-])[S-].[Zn+2]
inactive: [1] | [2] | [4] | [5] | [6] | [7] | [8] | [9] | [10]
active: [2] 1.34 µM | [10] 8.2 µM and 10 µM

N#CSCSc1nc2ccccc2s1
inactive: [6] | [7]
active: [1] 5.31 µM and 5.24 µM | [2] 7.12 µM and 11.3 µM | [3] 4.4 µM and 4.82 µM | [4] 1.24 µM and 5.49 µM | [5] 3.51 µM and 10.6 µM | [6] 5.15 µM | [7] 35.8 µM | [8] 5.3 µM and 6.65 µM | [9] 5.06 µM and 5.42 µM | [10] 6.17 µM and 12.1 µM

C#C[C@]1(O)CC[C@H]2[C@@H]3CCC4=CC(=O)CC[C@@H]4[C@H]3CC[C@@]21CC
active: [2] 3.16 µM
inactive: all other assays above

OB(O)O
inactive: all assays above

COC(=O)c1ccc(I)cc1S(=O)(=O)NC(=O)Nc1nc(C)nc(OC)n1
inactive: all assays above

CC(C)(C)[C@@H](O)[C@@H](Cc1ccc(Cl)cc1)n1cncn1
not listed: [3]
inactive: all other assays above

CSC(=O)c1cccc2nnsc12
inactive: all assays above

CCC(C)OC(=O)N1CCCCC1CCO (stereo unspecified)
inactive: all assays above
